# Experimental data: article PMC7862700, “An all-to-all approach to the identification of sequence-specific readers for epigenetic DNA modifications on cytosine”
# Experiments:
# Experiment in all cases: DAPPL (digital affinity profiling via proximity ligation, sequencing); 10 mM Tris-HCl pH 7.5, 50 mM NaCl, 1 mM DTT, 4% glycerol, room temperature, 30 min; GST-TFs on glutathione beads, 16-mer random dsDNA library, 0.1% formaldehyde crosslink after washing; high values mean tight binding
# [1] = molecular target: T1, FEV (Homo sapiens, UniProt Q99581 1-238); conditions: protein: recombinant; tags: N-terminal GST; dsDNA, one strand shown
# T1 sequence: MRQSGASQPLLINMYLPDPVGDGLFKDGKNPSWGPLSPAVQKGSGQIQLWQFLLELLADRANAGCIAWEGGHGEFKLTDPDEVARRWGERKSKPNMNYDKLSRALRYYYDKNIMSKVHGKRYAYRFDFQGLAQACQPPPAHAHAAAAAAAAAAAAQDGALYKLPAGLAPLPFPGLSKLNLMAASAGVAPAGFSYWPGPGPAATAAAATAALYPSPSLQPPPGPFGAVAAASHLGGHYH
# In short: (§1)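 Binding signal is each hexamer's read frequency for a factor divided by its frequency in the tag-only sample. The factors were GST-fused human transcription factors from yeast, captured on glutathione beads, DNA-barcoded and pooled with that sample. Pools were incubated with 200 nmole of a random double-stranded 16-mer DNA library in Tris/NaCl/DTT/glycerol buffer at room temperature for 30 min, then washed, crosslinked with 0.1% formaldehyde, proximity-ligated with BsaI/T4 ligase (1 h, 37 °C), PCR-amplified and sequenced on an Illumina NextSeq500.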
# [2] = molecular target: ETV5 (Homo sapiens, UniProt P41161 1-510); conditions: protein: recombinant; tags: N-terminal GST; dsDNA, one strand shown
# Sequence of ETV5 (P41161 whole entry): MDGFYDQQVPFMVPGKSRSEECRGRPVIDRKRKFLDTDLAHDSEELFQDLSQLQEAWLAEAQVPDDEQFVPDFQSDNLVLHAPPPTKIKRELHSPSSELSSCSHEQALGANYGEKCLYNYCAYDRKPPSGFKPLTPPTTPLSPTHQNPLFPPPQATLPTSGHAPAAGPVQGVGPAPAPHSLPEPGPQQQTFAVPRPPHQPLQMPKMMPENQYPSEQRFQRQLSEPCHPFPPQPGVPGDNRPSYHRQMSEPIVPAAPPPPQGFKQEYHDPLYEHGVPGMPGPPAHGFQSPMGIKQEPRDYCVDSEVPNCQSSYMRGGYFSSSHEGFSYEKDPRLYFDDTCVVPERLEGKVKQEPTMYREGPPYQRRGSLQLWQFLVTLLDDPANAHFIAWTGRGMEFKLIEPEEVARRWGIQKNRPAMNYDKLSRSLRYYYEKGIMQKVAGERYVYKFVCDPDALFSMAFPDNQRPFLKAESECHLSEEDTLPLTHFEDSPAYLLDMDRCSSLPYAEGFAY
# In short: as §1
# [3] = molecular target: HSF1 (Homo sapiens, UniProt Q00613 1-529); conditions: protein: recombinant; tags: N-terminal GST; chain copies: 3; dsDNA, one strand shown
# Sequence of HSF1 (Q00613 whole entry): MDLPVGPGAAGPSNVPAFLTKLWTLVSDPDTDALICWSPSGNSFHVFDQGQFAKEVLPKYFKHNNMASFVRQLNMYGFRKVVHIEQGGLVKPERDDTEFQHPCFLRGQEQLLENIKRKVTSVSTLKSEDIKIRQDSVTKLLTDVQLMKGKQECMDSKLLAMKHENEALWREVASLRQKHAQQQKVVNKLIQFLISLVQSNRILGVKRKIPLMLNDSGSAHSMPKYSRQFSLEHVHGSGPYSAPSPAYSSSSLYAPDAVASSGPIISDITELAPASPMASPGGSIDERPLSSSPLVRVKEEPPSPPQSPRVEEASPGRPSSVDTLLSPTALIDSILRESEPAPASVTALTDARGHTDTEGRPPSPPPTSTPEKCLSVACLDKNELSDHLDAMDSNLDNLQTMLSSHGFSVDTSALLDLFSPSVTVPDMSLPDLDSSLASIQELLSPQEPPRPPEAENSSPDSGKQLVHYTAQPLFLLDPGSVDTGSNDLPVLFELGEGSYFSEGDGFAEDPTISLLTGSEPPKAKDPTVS
# In short: as §1
# [4] = molecular target: T2, SPIC (Homo sapiens, UniProt Q8N5J4 1-248); conditions: protein: recombinant; tags: N-terminal GST; dsDNA, one strand shown
# T2 sequence: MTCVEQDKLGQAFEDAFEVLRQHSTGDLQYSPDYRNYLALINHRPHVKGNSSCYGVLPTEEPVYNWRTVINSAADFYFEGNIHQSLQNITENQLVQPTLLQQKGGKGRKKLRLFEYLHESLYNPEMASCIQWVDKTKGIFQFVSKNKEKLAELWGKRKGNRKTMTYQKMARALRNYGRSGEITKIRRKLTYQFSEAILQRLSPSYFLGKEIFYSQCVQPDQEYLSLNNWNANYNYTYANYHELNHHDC
# In short: as §1
# [5] = molecular target: ELF4 (Homo sapiens, UniProt Q99607 1-663); conditions: protein: recombinant; tags: N-terminal GST; dsDNA, one strand shown
# Sequence of ELF4 (Q99607 whole entry): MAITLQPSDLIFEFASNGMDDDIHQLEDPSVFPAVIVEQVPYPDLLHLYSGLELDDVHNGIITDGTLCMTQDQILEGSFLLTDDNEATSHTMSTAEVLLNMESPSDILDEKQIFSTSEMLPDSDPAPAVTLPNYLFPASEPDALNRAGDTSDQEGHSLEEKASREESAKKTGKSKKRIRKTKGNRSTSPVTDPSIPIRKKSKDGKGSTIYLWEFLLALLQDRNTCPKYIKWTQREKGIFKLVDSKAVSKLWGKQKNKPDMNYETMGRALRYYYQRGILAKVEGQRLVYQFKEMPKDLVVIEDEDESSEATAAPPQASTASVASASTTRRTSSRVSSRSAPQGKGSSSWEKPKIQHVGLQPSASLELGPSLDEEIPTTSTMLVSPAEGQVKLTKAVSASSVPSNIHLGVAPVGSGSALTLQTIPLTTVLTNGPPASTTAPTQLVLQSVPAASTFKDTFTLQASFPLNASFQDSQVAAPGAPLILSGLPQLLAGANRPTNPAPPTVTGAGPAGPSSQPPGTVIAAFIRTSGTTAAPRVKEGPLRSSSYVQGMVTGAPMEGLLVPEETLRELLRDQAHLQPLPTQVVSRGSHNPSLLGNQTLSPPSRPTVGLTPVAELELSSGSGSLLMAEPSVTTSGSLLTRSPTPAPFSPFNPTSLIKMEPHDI
# In short: as §1
# [6] = molecular target: T3, ELK4 (Homo sapiens, UniProt P28324-2 1-405); conditions: protein: recombinant; tags: N-terminal GST; dsDNA, one strand shown
# T3 sequence: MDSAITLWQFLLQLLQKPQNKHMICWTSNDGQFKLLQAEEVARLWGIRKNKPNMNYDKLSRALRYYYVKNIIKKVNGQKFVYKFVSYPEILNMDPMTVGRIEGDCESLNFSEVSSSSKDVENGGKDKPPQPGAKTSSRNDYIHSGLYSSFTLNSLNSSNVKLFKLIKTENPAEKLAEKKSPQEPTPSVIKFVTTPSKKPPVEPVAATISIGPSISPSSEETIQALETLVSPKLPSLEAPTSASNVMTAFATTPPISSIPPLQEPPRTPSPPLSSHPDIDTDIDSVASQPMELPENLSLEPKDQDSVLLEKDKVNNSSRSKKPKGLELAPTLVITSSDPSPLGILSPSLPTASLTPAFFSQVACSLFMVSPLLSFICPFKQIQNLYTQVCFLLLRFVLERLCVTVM
# In short: as §1
# [7] = molecular target: T4, ETV2 (Homo sapiens, UniProt O00321 1-342); conditions: protein: recombinant; tags: N-terminal GST; dsDNA, one strand shown
# T4 sequence: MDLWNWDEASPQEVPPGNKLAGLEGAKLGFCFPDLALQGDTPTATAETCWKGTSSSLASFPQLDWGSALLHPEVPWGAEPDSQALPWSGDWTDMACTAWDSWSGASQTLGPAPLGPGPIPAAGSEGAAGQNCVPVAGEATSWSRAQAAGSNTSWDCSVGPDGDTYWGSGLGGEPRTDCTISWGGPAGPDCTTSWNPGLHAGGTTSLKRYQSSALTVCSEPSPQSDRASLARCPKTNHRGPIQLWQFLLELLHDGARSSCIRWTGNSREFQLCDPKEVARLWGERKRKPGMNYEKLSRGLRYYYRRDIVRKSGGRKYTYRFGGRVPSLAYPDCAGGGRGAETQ
# In short: as §1
# [8] = molecular target: T5, ELF3 (Homo sapiens, UniProt P78545 1-371); conditions: protein: recombinant; tags: N-terminal GST; dsDNA, one strand shown
# T5 sequence: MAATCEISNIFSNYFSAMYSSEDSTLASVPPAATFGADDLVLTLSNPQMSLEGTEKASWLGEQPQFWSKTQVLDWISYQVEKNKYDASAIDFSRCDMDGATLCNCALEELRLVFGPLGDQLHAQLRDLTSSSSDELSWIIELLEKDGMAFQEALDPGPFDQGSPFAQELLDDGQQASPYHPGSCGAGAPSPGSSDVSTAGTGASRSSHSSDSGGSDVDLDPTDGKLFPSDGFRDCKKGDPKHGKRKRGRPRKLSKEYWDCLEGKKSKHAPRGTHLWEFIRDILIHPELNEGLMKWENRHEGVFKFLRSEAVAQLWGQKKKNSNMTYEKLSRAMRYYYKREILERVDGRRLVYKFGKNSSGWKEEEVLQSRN
# In short: as §1
# [9] = molecular target: CRX (Homo sapiens, UniProt O43186 1-299); conditions: protein: recombinant; tags: N-terminal GST; dsDNA, one strand shown
# Sequence of CRX (O43186 whole entry): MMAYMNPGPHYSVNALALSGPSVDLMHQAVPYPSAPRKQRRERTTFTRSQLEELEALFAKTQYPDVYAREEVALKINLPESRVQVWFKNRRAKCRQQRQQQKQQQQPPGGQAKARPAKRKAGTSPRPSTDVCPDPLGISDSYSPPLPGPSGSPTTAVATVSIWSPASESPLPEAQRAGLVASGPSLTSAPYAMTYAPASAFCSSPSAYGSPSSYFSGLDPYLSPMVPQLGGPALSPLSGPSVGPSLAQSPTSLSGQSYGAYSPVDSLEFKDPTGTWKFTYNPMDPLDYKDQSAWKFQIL
# In short: as §1
# [10] = molecular target: ETV1 (Homo sapiens, UniProt P50549 1-477); conditions: protein: recombinant; tags: N-terminal GST; dsDNA, one strand shown
# Sequence of ETV1 (P50549 whole entry): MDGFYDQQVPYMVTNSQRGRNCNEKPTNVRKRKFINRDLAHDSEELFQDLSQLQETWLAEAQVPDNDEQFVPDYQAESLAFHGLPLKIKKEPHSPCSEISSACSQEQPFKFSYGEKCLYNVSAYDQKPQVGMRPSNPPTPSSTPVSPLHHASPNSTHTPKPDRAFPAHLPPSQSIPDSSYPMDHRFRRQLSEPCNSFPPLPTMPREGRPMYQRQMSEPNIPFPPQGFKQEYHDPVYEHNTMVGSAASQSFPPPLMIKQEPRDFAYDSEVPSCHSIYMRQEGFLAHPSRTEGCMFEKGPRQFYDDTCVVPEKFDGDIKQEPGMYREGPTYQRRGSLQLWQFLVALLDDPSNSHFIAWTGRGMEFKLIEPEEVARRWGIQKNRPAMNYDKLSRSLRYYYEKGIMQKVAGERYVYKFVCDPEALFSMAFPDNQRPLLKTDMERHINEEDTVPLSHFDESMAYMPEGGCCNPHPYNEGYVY
# In short: as §1
# [11] = molecular target: T6, ERF (Homo sapiens, UniProt P50548 1-548); conditions: protein: recombinant; tags: N-terminal GST; dsDNA, one strand shown
# T6 sequence: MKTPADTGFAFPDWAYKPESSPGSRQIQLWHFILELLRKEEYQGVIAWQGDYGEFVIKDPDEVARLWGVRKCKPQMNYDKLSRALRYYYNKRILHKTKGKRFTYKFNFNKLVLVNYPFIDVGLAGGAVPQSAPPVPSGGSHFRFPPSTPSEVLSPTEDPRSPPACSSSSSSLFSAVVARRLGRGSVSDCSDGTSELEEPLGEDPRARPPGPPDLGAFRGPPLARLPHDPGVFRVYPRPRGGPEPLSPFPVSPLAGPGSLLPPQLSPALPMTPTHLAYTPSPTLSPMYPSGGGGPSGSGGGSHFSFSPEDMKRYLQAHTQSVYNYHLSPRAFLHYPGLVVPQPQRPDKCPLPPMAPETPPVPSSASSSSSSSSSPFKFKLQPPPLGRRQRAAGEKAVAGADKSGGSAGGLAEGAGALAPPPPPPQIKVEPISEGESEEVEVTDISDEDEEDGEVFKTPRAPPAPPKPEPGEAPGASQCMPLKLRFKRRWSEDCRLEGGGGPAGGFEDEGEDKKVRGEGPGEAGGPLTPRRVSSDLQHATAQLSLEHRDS
# In short: as §1
# [12] = molecular target: T7, ETV3L (Homo sapiens, UniProt Q6ZN32 1-361); conditions: protein: recombinant; tags: N-terminal GST; dsDNA, one strand shown
# T7 sequence: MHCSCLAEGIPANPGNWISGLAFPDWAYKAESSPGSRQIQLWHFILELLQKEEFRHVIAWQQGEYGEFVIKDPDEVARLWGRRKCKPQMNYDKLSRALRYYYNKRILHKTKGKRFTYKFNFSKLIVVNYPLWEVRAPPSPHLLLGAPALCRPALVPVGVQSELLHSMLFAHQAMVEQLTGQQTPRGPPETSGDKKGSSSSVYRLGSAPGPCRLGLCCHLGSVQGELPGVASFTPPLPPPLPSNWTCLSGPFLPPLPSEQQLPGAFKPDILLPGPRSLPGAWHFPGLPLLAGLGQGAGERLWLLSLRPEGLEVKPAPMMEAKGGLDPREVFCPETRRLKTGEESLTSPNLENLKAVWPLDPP
# In short: as §1
# [13] = molecular target: T8, ETS2 (Homo sapiens, UniProt P15036 1-469); conditions: protein: recombinant; tags: N-terminal GST; dsDNA, one strand shown
# T8 sequence: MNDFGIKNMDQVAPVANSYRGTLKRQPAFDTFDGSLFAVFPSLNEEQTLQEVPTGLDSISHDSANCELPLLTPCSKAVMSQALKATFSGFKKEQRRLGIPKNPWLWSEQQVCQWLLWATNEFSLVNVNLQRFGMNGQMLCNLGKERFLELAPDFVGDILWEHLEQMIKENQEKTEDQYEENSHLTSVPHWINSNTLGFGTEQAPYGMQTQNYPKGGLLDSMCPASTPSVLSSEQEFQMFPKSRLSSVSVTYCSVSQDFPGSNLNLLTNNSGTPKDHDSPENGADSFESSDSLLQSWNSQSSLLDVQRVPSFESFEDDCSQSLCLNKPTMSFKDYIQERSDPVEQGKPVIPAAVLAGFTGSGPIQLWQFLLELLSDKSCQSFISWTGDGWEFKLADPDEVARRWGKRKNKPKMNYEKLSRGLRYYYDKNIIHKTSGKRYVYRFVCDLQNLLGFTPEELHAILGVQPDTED
# In short: as §1
# [14] = molecular target: T9, SPDEF (Homo sapiens, UniProt O95238 1-335); conditions: protein: recombinant; tags: N-terminal GST; dsDNA, one strand shown
# T9 sequence: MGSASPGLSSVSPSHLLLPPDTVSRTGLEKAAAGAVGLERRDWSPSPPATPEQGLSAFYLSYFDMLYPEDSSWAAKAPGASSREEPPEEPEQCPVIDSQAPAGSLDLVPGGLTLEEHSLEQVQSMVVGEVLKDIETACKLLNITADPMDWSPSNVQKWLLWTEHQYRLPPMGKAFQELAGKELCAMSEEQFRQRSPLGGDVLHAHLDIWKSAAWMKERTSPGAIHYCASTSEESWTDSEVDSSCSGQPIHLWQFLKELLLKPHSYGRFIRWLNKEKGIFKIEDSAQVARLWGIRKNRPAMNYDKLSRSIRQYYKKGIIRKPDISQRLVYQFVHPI
# In short: as §1
# [15] = molecular target: T10, ETV7 (Homo sapiens, UniProt Q9Y603 1-341); conditions: protein: recombinant; tags: N-terminal GST; dsDNA, one strand shown
# T10 sequence: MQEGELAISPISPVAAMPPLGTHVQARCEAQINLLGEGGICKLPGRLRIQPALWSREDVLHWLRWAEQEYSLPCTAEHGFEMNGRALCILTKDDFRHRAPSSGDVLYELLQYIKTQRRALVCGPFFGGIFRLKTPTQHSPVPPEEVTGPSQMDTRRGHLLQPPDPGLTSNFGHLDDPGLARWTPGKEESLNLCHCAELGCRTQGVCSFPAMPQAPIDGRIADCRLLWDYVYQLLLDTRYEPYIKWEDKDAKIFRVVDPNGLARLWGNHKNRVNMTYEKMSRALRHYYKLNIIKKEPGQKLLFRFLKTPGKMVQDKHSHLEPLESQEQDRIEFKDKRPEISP
# In short: as §1
# [16] = molecular target: T11, ELF5 (Homo sapiens, UniProt Q9UKW6-2 1-255); conditions: protein: recombinant; tags: N-terminal GST; dsDNA, one strand shown
# T11 sequence: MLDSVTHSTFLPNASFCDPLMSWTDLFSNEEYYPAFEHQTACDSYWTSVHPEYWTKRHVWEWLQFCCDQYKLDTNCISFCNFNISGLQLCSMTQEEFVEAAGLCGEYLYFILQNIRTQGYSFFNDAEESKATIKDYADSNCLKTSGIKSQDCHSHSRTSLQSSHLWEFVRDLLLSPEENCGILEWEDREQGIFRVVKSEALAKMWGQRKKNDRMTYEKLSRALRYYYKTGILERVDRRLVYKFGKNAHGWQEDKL
# In short: as §1
# [17] = molecular target: T12, ETV3 (Homo sapiens, UniProt P41162-2 1-143); conditions: protein: recombinant; tags: N-terminal GST; dsDNA, one strand shown
# T12 sequence: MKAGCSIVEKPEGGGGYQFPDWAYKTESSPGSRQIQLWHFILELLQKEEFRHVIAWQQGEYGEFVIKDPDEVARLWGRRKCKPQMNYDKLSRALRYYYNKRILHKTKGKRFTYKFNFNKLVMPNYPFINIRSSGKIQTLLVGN
# In short: as §1
# [18] = molecular target: ETV6 (Homo sapiens, UniProt P41212 1-452); conditions: protein: recombinant; tags: N-terminal GST; dsDNA, one strand shown
# Sequence of ETV6 (P41212 whole entry): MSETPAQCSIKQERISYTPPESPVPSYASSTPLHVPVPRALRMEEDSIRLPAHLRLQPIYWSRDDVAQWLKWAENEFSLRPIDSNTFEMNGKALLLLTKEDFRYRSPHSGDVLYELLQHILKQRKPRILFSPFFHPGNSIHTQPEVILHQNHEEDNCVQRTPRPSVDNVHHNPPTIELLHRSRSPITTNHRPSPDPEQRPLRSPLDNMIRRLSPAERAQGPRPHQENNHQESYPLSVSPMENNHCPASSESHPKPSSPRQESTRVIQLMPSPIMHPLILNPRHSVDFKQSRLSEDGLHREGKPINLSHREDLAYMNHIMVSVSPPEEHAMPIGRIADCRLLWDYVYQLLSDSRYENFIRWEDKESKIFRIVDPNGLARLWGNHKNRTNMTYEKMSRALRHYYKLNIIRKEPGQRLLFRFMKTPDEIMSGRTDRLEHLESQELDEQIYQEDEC
# In short: as §1
sequence,measurement,setting,value
CTCTGA,binding signal,[1],"1.23 fold enrichment (6-mer frequency, TF over GST control)"
same,binding signal,[2],"1.15 fold enrichment (6-mer frequency, TF over GST control)"
same,binding signal,[3],"1.06 fold enrichment (6-mer frequency, TF over GST control)"
same,binding signal,[4],"1.24 fold enrichment (6-mer frequency, TF over GST control)"
same,binding signal,[5],"1.23 fold enrichment (6-mer frequency, TF over GST control)"
same,binding signal,[6],"1.15 fold enrichment (6-mer frequency, TF over GST control)"
same,binding signal,[7],"1.12 fold enrichment (6-mer frequency, TF over GST control)"
same,binding signal,[8],"1.09 fold enrichment (6-mer frequency, TF over GST control)"
same,binding signal,[9],"1.08 fold enrichment (6-mer frequency, TF over GST control)"
same,binding signal,[10],"1.3 fold enrichment (6-mer frequency, TF over GST control)"
same,binding signal,[11],"1.22 fold enrichment (6-mer frequency, TF over GST control)"
same,binding signal,[12],"1.07 fold enrichment (6-mer frequency, TF over GST control)"
same,binding signal,[13],"1.25 fold enrichment (6-mer frequency, TF over GST control)"
same,binding signal,[14],"1.11 fold enrichment (6-mer frequency, TF over GST control)"
same,binding signal,[15],"1.34 fold enrichment (6-mer frequency, TF over GST control)"
same,binding signal,[16],"1.11 fold enrichment (6-mer frequency, TF over GST control)"
same,binding signal,[17],"1.19 fold enrichment (6-mer frequency, TF over GST control)"
same,binding signal,[18],"1.16 fold enrichment (6-mer frequency, TF over GST control)"
